In PubChem BioAssay (EPA / NIEHS):
Results filed as inconclusive are left out. Active and inactive are the calls of the source. How the source made its calls, unless noted: active means hit-call score of the fitted dose curve at least 0.9, where 1 is the maximum; inactive means score below 0.9.

Experiments:
[1] = biological target: Paired box protein Pax-6 (Homo sapiens) (UniProt P26367); test: ATG_Pax6_CIS: Attagene CIS-FACTORIAL HepG2 Assay for human Paired Box 6 (PAX6) (AID 2282956); conditions: HepG2 CIS-FACTORIAL PAX6 reporter transcription, RNA readout; actives raise or lower the signal
Outline: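 Fluorescent RT-PCR products separated by capillary electrophoresis report PAX6-linked promoter mRNA in HepG2 cells 24 h post-dose. Curves fitted bidirectionally, DMSO as negative control.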

[2] = ATG_PXRE_CIS: Attagene CIS-FACTORIAL HepG2 Assay for human Pregnane X Receptor Element (PXRE) (AID 2282957); conditions: HepG2 Attagene CIS-FACTORIAL PXRE reporter, mRNA; actives raise or lower the signal
Outline: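 Endogenous transcription factor activity in HepG2 was gauged through induction of reporter mRNA driven by a cis-regulating promoter element, sampled 24 h post-treatment. Activity was fitted in both directions against DMSO negative control.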

[3] = ATG_PPRE_CIS: Attagene CIS-FACTORIAL HepG2 Assay for human Peroxisome Proliferator-activated Response Element (PPRE) (AID 2282958); conditions: HepG2 PPRE cis-element reporter, Attagene transcription factor profiling; actives raise or lower the signal
Outline: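 After human HepG2 hepatoma cells were transiently transfected with cis-promoter reporter constructs, they were exposed to test chemicals for 24 hours. Reporter RNA was then reverse-transcribed, PCR-amplified, FAM-labeled, HpaI-digested and quantified by capillary electrophoresis.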

[4] = ATG_RORE_CIS: Attagene CIS-FACTORIAL HepG2 Assay for human RAR-related Orphan Receptor Element (RORE) (AID 2282959); conditions: HepG2 Attagene cis-factorial RORE reporter, mRNA; actives raise or lower the signal
Outline: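 Measured here: transcript induction of a cis-regulated reporter in HepG2 cells transiently transfected via FuGene 6. After 24 h, RNA was processed by RT-PCR and fluorescent capillary electrophoresis; DMSO defined baseline activity.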

[5] = biological target: Transcription factor Sp1 (Homo sapiens) (UniProt P08047); test: ATG_Sp1_CIS: Attagene CIS-FACTORIAL HepG2 Assay for human Specificity Protein 1 (Sp1) (AID 2282961); conditions: HepG2 Sp1 cis-reporter transcription, actives raise or lower the signal
Outline: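 After transient transfection of HepG2 cells with cis-promoter reporter units and 24 h chemical treatment, reporter transcripts were quantified by RT-PCR and capillary electrophoresis fluorescence. Gain- and loss-of-signal fitted against DMSO.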

[6] = ATG_SREBP_CIS: Attagene CIS-FACTORIAL HepG2 Assay for human Sterol Regulatory Element Binding (SREBP) (AID 2282962); conditions: HepG2 Attagene cis-factorial SREBP reporter, mRNA; actives raise or lower the signal
Outline: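 Endogenous factor activity is measured in HepG2 through multiplexed reporter units under cis-element control. Following a 24 h incubation, reporter transcripts are reverse-transcribed, PCR-amplified and sized by capillary electrophoresis; activity is fitted in both directions relative to DMSO.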

[7] = biological target: Signal transducer and activator of transcription 3 (Homo sapiens) (UniProt P40763); test: ATG_STAT3_CIS: Attagene CIS-FACTORIAL HepG2 Assay for human Signal Transducer and Activator of Transcription 3 (STAT3) (AID 2282963); conditions: HepG2, Attagene cis-factorial STAT3 reporter transcription; actives raise or lower the signal
Outline: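 Fluorescence intensity of 6-FAM-labelled reporter fragments, separated by capillary electrophoresis after RT-PCR, gave the signal. Cells were HepG2 transfected with cis-element reporter units and treated 24 h; fitting was bidirectional relative to DMSO.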

[8] = ATG_TA_CIS: Attagene CIS-FACTORIAL HepG2 Assay for human TA Basal Promoter (AID 2282964); conditions: HepG2 Attagene CIS-factorial TA basal promoter reporter; actives raise or lower the signal
Outline: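 HepG2 cells transiently transfected with multiplexed cis-promoter reporter units, dosed 24 h. Reporter mRNA measured by RT-PCR, 6-FAM labelling, HpaI digestion and capillary electrophoresis; bidirectional fit versus DMSO baseline, serving as background control.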

[9] = ATG_TCF_b_cat_CIS: Attagene CIS-FACTORIAL HepG2 Assay for human T-Cell-Factor with beta-catenin (TCF/b-cat) (AID 2282965); conditions: HepG2 TCF/beta-catenin cis-reporter transcription, actives raise or lower the signal
Outline: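 Cells of the HepG2 line carry transiently transfected reporter units whose promoters respond to endogenous factors. Twenty-four hours post-dosing, reporter mRNA induction is measured by fluorescent RT-PCR and capillary electrophoresis, with DMSO as baseline.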

[10] = ATG_TAL_CIS: Attagene CIS-FACTORIAL HepG2 Assay for human TAL Basal Promoter (AID 2282966); conditions: HepG2 Attagene cis-factorial TAL promoter reporter; actives raise or lower the signal;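 further: background control endpoint measuring basal TAL promoter reporter mRNA not a specific factor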
Outline: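 Endogenous transcription-factor activity is sensed in HepG2 cells through transfected cis-promoter reporter constructs. After 24 h dosing, reporter transcripts are quantified by RT-PCR and capillary electrophoresis. Gain or loss of signal is fitted relative to DMSO.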

[11] = ATG_TGFb_CIS: Attagene CIS-FACTORIAL HepG2 Assay for human Transforming Growth Factor (TGF) (AID 2282967); conditions: HepG2 Attagene CIS TGFb reporter, mRNA transcription; actives raise or lower the signal
Outline: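 HepG2 cells transiently transfected with cis-promoter-driven multiplexed reporter units; 24 h compound exposure. Reporter mRNA measured by RT-PCR, 6-FAM labeling, HpaI digestion and capillary electrophoresis; bidirectional fit versus DMSO baseline.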

[12] = ATG_VDRE_CIS: Attagene CIS-FACTORIAL HepG2 Assay for human Vitamin D Receptor Element (VDRE) (AID 2282968); conditions: HepG2 VDRE cis-reporter transcription, actives raise or lower the signal
Outline: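 Compounds were applied for 24 h to HepG2 cells transfected with promoter-regulated reporter units. Total RNA was reverse-transcribed, and reporter amplicons were fluorescently labelled and sized by capillary electrophoresis.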

[13] = biological target: Nuclear receptor subfamily 1 group I member 3 (Homo sapiens) (UniProt Q14994); test: ATG_CAR_TRANS: Attagene TRANS-FACTORIAL HepG2 Assay for human Constitutive Androstane Receptor (CAR) (AID 2282969; active means hit-call score of the fitted dose curve at least 0.9, where 1 is the maximum;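 further: activators raise reporter mRNA above DMSO so AC50 marks induction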); conditions: HepG2 Attagene TRANS-FACTORIAL CAR reporter
Outline: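 Transiently transfected HepG2, multiplex TRANS reporters (CAR-Gal4 chimera driving GAL4-UAS reporter). 24 h dosing. Readout: reporter transcript by RT-PCR + capillary electrophoresis, fluorescence intensity; positive direction vs DMSO.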

[14] = biological target: Steroid hormone receptor ERR1 (Homo sapiens) (UniProt P11474); test: ATG_ERRa_TRANS: Attagene TRANS-FACTORIAL HepG2 Assay for human Estrogen-Related Receptor alpha (ERRa) (AID 2282971; active means hit-call score of the fitted dose curve at least 0.9, where 1 is the maximum); conditions: HepG2 Attagene TRANS reporter, ERRa transactivation
Outline: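 HepG2 cells were transiently transfected with multiple GAL4-UAS reporter units, then dosed with compound for 24 h. Total RNA was reverse-transcribed, reporter cDNA PCR-amplified and fluorescently labelled, and fragments resolved by capillary electrophoresis; induction was compared with DMSO.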

[15] = biological target: X-box-binding protein 1 (Homo sapiens) (UniProt P17861); test: ATG_Xbp1_CIS: Attagene CIS-FACTORIAL HepG2 Assay for human X-box Binding Protein 1 (XBP1) (AID 2282972); conditions: HepG2 XBP1 cis-element reporter, Attagene multiplex; actives raise or lower the signal
Outline: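 Multiplexed cis-reporter readout in transfected HepG2 liver cells. Exposure lasted 24 hours. Activity in either direction was fitted against DMSO as negative control and baseline.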

[16] = ATG_M_19_TRANS: Attagene TRANS-FACTORIAL HepG2 Assay for M19 Transcription Factor (Internal Marker) (AID 2282974; active means hit-call score of the fitted dose curve at least 0.9, where 1 is the maximum); conditions: HepG2 Attagene TRANS-FACTORIAL M19 internal marker reporter
Outline: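 Gain-of-signal in reporter mRNA, relative to DMSO, was scored from capillary electrophoresis fluorescence. HepG2 cells carried transiently transfected multiple reporter transcription units and were incubated with test chemicals for 24 h.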

[17] = ATG_GAL4_TRANS: Attagene TRANS-FACTORIAL HepG2 Assay for GAL4 (Internal Marker) (AID 2282976; active means hit-call score of the fitted dose curve at least 0.9, where 1 is the maximum); conditions: HepG2 Attagene TRANS GAL4 internal marker reporter
Outline: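 Fluorescence from capillary electrophoresis of labelled RT-PCR products quantifies reporter mRNA induction after 24 h dosing of HepG2 cells carrying transfected GAL4-UAS reporter transcription units. Vehicle DMSO serves as baseline.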

[18] = biological target: Estrogen-related receptor gamma (Homo sapiens) (UniProt P62508); test: ATG_ERRg_TRANS: Attagene TRANS-FACTORIAL HepG2 Assay for human Estrogen-Related Receptor gamma (ERRg) (AID 2282977; active means hit-call score of the fitted dose curve at least 0.9, where 1 is the maximum;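 further: hits increase reporter signal over DMSO so potencies reflect activators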); conditions: HepG2 Attagene TRANS reporter, ERRg transactivation
Outline: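 Induction of reporter transcripts through a chimeric NR-Gal4 protein is quantified in transfected human HepG2 liver cells after 24 h chemical exposure, using RT-PCR with capillary electrophoresis detection and DMSO as baseline.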

[19] = ATG_Sox_CIS: Attagene CIS-FACTORIAL HepG2 Assay for human SRY-box transcription factor (SOX) (AID 2282960); conditions: HepG2 Attagene cis-factorial SOX reporter, mRNA; actives raise or lower the signal
Outline: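 Using transiently transfected HepG2 cells, reporter transcription driven by cis elements was assessed 24 h after dosing. Signal was fluorescence of capillary-separated RT-PCR products, with DMSO defining baseline activity.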

[20] = biological target: Estrogen receptor (Homo sapiens) (UniProt P03372); test: ATG_ERa_TRANS: Attagene TRANS-FACTORIAL HepG2 Assay for human Estrogen Receptor alpha (ERa) (AID 2282970; active means hit-call score of the fitted dose curve at least 0.9, where 1 is the maximum); conditions: HepG2 Attagene TRANS ERa GAL4 reporter, mRNA
Outline: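 Transfected HepG2 cells carrying GAL4-UAS-driven reporter units were dosed for 24 hours. Total RNA was reverse-transcribed, reporter sequences PCR-amplified, FAM-labelled, HpaI-digested and resolved by capillary electrophoresis. Increases over DMSO control defined activity.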

Measured: AC50

X-box-binding protein 1 (Homo sapiens), sequence (P17861 whole entry, looked up): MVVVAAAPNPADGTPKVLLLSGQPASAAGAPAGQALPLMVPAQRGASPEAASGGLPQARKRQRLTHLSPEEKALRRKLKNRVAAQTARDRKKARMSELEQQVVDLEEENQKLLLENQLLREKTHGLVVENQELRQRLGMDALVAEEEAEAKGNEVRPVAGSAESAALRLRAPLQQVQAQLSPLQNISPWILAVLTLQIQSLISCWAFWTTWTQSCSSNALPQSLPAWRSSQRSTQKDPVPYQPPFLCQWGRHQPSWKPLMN
Nuclear receptor subfamily 1 group I member 3 (Homo sapiens), sequence (Q14994 whole entry, looked up, the tested form may be a part): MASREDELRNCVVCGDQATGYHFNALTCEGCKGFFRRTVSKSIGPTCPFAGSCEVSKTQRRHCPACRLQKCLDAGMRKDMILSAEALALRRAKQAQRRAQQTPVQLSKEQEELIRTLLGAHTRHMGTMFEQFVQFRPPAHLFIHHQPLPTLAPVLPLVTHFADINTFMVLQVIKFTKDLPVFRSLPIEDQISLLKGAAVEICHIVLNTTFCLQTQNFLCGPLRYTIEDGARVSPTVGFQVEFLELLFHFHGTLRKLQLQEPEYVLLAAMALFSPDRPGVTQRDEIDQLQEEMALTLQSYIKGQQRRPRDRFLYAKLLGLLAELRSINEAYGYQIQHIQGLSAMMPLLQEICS
Estrogen receptor (Homo sapiens), sequence (P03372 whole entry, looked up, the tested form may be a part): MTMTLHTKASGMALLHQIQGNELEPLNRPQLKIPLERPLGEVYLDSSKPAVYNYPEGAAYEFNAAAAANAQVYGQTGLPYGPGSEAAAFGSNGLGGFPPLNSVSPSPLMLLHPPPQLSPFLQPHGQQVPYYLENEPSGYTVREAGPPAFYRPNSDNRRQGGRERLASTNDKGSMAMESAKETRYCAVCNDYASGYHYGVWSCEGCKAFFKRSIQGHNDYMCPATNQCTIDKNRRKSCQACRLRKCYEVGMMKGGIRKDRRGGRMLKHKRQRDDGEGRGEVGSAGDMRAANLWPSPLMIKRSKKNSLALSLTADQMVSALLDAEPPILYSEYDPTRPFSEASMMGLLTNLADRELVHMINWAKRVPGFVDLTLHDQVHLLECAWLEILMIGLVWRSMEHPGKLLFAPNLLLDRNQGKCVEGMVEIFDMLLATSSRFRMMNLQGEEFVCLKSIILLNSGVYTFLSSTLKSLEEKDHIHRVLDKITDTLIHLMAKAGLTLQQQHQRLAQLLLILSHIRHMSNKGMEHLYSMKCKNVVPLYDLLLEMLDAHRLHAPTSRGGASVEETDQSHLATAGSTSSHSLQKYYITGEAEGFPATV
Paired box protein Pax-6 (Homo sapiens), sequence (P26367 whole entry, looked up): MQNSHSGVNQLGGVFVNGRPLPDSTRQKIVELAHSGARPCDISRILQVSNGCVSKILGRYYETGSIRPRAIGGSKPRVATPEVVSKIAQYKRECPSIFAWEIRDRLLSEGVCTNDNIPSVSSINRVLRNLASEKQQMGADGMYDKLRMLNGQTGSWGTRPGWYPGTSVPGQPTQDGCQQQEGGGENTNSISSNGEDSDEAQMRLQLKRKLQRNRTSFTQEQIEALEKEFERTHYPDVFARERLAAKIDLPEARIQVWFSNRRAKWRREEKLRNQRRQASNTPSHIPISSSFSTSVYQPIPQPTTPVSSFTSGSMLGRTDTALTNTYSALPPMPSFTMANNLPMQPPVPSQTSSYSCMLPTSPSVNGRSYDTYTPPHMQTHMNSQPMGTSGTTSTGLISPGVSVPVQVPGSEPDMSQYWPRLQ
Transcription factor Sp1 (Homo sapiens), sequence (P08047 whole entry, looked up): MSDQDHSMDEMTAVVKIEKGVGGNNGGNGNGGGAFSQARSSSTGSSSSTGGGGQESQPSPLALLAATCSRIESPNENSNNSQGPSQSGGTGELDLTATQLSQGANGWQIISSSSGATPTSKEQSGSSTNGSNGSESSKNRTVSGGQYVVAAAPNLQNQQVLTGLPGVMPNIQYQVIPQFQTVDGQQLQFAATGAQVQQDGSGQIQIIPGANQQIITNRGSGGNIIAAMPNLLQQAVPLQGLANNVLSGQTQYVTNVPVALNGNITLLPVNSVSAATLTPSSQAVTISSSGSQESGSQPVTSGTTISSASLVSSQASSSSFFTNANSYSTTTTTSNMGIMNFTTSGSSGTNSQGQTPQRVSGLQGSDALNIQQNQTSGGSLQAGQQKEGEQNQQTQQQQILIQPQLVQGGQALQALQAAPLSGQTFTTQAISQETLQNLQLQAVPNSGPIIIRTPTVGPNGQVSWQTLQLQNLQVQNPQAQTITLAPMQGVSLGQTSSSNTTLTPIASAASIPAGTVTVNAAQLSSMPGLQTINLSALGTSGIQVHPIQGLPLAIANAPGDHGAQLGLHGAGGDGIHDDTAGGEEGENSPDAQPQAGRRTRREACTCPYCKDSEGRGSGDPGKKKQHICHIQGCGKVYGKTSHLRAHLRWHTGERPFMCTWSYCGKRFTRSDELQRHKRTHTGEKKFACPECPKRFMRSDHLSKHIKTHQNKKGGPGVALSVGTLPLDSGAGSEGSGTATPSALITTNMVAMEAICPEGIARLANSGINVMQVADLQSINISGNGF
Steroid hormone receptor ERR1 (Homo sapiens), sequence (P11474 whole entry, looked up, the tested form may be a part): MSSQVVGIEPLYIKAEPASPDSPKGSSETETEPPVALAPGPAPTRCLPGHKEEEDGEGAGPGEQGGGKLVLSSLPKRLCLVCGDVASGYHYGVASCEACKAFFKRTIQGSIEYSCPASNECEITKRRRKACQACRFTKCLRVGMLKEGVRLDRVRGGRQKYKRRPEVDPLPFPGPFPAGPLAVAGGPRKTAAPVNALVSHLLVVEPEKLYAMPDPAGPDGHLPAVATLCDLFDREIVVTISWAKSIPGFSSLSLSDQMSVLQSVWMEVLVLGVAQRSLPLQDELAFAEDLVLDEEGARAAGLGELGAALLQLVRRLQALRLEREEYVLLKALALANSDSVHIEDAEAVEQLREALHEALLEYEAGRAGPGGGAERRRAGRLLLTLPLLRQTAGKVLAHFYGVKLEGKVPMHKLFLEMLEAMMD
Estrogen-related receptor gamma (Homo sapiens), sequence (P62508 whole entry, looked up, the tested form may be a part): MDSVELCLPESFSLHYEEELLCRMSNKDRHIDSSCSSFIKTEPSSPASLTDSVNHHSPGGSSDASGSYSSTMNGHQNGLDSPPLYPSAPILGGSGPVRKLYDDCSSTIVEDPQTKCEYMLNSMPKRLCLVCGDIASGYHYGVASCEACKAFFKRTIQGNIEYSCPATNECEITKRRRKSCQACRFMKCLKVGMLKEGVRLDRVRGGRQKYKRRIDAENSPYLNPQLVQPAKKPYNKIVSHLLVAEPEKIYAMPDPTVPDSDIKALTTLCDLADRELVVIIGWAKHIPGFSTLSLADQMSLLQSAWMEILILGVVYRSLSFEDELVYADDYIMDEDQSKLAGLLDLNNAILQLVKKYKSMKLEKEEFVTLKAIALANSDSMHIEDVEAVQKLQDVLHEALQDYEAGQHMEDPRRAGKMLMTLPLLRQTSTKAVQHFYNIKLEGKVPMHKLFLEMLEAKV
Signal transducer and activator of transcription 3 (Homo sapiens), sequence (P40763 whole entry, looked up, the tested form may be a part): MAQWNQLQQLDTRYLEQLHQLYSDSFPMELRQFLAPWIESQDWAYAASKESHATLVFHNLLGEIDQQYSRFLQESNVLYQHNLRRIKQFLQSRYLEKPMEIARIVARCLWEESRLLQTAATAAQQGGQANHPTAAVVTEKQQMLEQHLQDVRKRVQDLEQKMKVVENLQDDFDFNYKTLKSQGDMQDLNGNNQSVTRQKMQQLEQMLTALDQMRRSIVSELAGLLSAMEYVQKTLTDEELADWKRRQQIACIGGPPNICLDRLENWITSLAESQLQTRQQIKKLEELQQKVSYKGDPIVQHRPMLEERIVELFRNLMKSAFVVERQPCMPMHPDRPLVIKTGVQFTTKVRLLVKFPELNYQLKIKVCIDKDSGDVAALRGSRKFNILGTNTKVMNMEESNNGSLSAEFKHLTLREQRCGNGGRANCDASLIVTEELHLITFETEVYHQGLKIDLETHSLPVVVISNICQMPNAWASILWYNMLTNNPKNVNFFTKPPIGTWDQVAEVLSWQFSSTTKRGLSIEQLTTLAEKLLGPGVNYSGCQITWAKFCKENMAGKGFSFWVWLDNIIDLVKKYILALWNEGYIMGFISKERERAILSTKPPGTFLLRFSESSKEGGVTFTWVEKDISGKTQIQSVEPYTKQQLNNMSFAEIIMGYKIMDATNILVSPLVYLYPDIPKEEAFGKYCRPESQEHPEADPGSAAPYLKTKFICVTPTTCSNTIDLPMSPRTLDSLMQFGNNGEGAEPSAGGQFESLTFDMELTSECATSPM

Cc1ccc(C=O)s1
active: [2] 35.7 µM
not listed: [19] | [20]
inactive: all other assays above

O=c1[nH]nnc2ccccc12
not listed: [4] | [13] | [14] | [17] | [18] | [20]
inactive: all other assays above

C=C[Si](OCC)(OCC)OCC
active: [2] 5.48 µM
not listed: [4] | [10] | [13] | [14] | [16] | [18] | [20]
inactive: all other assays above

CCCCO
not listed: [4] | [13] | [14] | [17] | [18] | [20]
inactive: all other assays above

CCCCCCCCCCC(CO)CCCCCCCC (stereo not drawn)
not listed: [4] | [14] | [16] | [17] | [18] | [20]
inactive: all other assays above

CC(O)C(C)O (stereo not drawn)
not listed: [5] | [13] | [14] | [18] | [19] | [20]
inactive: all other assays above

CC(C)(COC(=O)c1ccccc1)COC(=O)c1ccccc1
active: [2] 34.7 µM | [11] 100 µM | [12] 45.8 µM
not listed: [4] | [14] | [16] | [17] | [18] | [20]
inactive: all other assays above

C=CCOc1nc(OCC=C)nc(OCC=C)n1
active: [2] 17.2 µM
not listed: [4] | [13] | [14] | [17] | [18] | [20]
inactive: all other assays above

C=C(C)C(=O)OCCOC(=O)CC(C)=O
not listed: [4] | [13] | [14] | [18] | [20]
inactive: all other assays above

CN(C)C(=N)N=C(N)N
not listed: [4] | [12] | [14] | [18] | [20]
inactive: all other assays above

CCC/C=C/C=O
active: [2] 11.2 µM
not listed: [12] | [13] | [14] | [17] | [18] | [19] | [20]
inactive: all other assays above

CC(C)=CCCC(C)=CCCC(C)=CCO
active: [2] 4.26 µM | [6] 41.4 µM
not listed: [4] | [14] | [17] | [18] | [20]
inactive: all other assays above

C=CC(=O)OCCn1c(=O)n(CCOC(=O)C=C)c(=O)n(CCOC(=O)C=C)c1=O
active: [1] 15.7 µM | [5] 8.63 µM | [7] 27 µM | [9] 9.02 µM | [12] 4.16 µM | [15] 8.6 µM
not listed: [13] | [16] | [17] | [19] | [20]
inactive: all other assays above

CCCC1CCC(=O)O1 (stereo not drawn)
not listed: [4] | [10] | [13] | [14] | [16] | [18] | [20]
inactive: all other assays above

O=Cc1ccc(Cl)c([N+](=O)[O-])c1
inactive: [3] | [7] | [8] | [10] | [11] | [20]
active: [1] 91.2 µM | [2] 67.5 µM | [19] 109 µM | [5] 146 µM | [6] 137 µM | [9] 65.1 µM | [12] 100 µM | [15] 149 µM

COCCOCCOCCOCCOCCO
not listed: [8] | [17] | [19] | [20]
inactive: all other assays above

NC(=O)Nc1ccc(Cl)cc1
not listed: [4] | [14] | [16]
inactive: all other assays above

Clc1cccc(Cl)n1
not listed: [8] | [10] | [14] | [17] | [19]
inactive: all other assays above
